Measurements taken from PubChem BioAssay (Tox21).
Inconclusive results are not listed. A call without a number means that no potency is given here. Active and inactive are the calls of the source. The call rests on the fitted dose curve; in most records, active means well fitted inhibition curve with a large enough effect in the signal ratio in the repeat runs; inconclusive means weak or mixed curves, or effect the other way; inactive means flat fitted curve, though single readings scatter; the % refers to the signal ratio.

test: qHTS assay for small molecule disruptors of the mitochondrial membrane potential (AID 720635); conditions: HepG2 mitochondrial membrane potential, Mito-MPS dye ratio; series mostly up to 83.2 µM
Description: U.S. Tox21 Program National Center for Advancing Translational Sciences [NCATS] NIH Chemical Genomics Center [NCGC] U.S. Environmental Protection Agency [EPA] National Institutes of Environmental Health Sciences [NIEHS] National Toxicology Program [NTP] U.S. Food and Drug Administration [FDA] Tox21 Assay Overview: Mitochondrial membrane potential (MMP), one of the parameters for mitochondrial function, is generated by mitochondrial electron transport chain that creates an electrochemical gradient by a series of redox reactions. This gradient drives the synthesis of ATP, a crucial molecule for various cellular processes. Measuring MMP in living cells is commonly used to assess the effect of chemicals on mitochondrial function. […] The dye accumulates in the mitochondria of healthy cells as aggregates, with red fluorescence. The mitochondrial potential collapses and the dye can no longer accumulate in the mitochondria and remains in the cytoplasm in monomers, with green fluorescence.
Tox21 Assay Protocol Summary: 2,000 HepG2 cells in 5 uL/well were dispensed into black, clear-bottom 1536-well plates using a Multidrop Combi (Thermo Scientific) dispenser. The assay plates were incubated overnight at 37C to allow cells to attach to the wells, followed by the transfer of 23 nL compound or DMSO vehicle by a pin tool (Kalypsys). The plates were incubated for 1 hr at 37C and 5% CO2, followed by the addition of 5 uL of 2X Mito-MPS dye (BD Biosciences) into each well using Flying Reagent Dispenser (Aurora Discovery) and then following 30 min incubation at 37C. Fluorescence intensity (490nm excitation and 535nm emission for monomers; and 540nm excitation and 590nm emissions for aggregates) was measured using an Envision plate reader.
Potency means the concentration at half of the fitted maximal effect.

Structure (SMILES) | Potency
O=c1ccc2cc(O[C@@H]3O[C@H](CO)[C@@H](O)[C@H](O)[C@H]3O)c(O)cc2o1 | inactive
CN1CSC(=S)N(C)C1 | inactive
COC([CH2][Hg])CNC(=O)c1ccccc1OCC(=O)O (stereo not given) | inactive
CCC1(CC)C(=O)NC(=O)N(C)C1=O | inactive
C=CCN(C1=NCCN1)c1c(Cl)cccc1Cl | inactive
C=CCC1(C(C)CCC)C(=O)N=C(S)NC1=O (stereo not given) | inactive
NC1=NC(=O)N2CC12 (stereo not given) | inactive
CCNCC(O)c1cccc(O)c1 (stereo not given) | inactive
Cc1ccc(N(SC(F)(Cl)Cl)S(=O)(=O)N(C)C)cc1 | 17.2 µM (active)
OCC(c1ccc(Cl)cc1)c1ccc(Cl)cc1 | 27.3 µM (active)
CCC(=O)O[C@@](Cc1ccccc1)(c1ccccc1)[C@@H](C)CN(C)C | inactive
C[C@]12C=CC(=O)C=C1CC[C@@H]1[C@@H]2CC[C@]2(C)OC(=O)CC[C@@H]12 | inactive
CC(C)C[C@H](CN)CC(=O)O | inactive
C[C@]12CC[C@@H]3c4ccc(OC(=O)N(CCCl)CCCl)cc4CC[C@H]3[C@@H]1CC[C@@H]2OP(=O)(O)O | inactive
COC1=CC=C2[C@H]3Cc4ccc(OC)c5c4[C@@]2(CCN3C)[C@H]1O5 | inactive
CC[N+](C)(CC)CCOC(=O)C(O)(c1ccccc1)c1ccccc1 | inactive
CCC(=O)O[C@]1(c2ccccc2)CCN(C)C[C@H]1C | inactive
Cc1ccccc1-n1c(CF)nc2ccc(N)cc2c1=O | inactive
O=C1CN(O)C(c2ccccc2)=c2cc(Cl)ccc2=N1 | inactive
CCOC(=O)C1(c2ccccc2)CCCN(C)CC1 (stereo not given) | inactive

Structure (SMILES) | Potency
C[C@@H](N)C(=O)c1ccccc1 | inactive
CC(=O)OO | inactive
Clc1ccccc1-c1ccccc1Cl | 19.6 µM (active)
COc1ccc(C(c2ccc(OC)cc2)C(Cl)(Cl)Cl)cc1 | 13.7 µM (active)
OC[C@@H](O)[C@H]1O[C@@H]2O[C@@H](C(Cl)(Cl)Cl)O[C@@H]2[C@H]1O | inactive
CC(C)C[C@H]1C(=O)N2CCC[C@H]2[C@]2(O)O[C@](NC(=O)[C@@H]3C[C@@H]4c5cccc6[nH]cc(c56)C[C@H]4N(C)C3)(C(C)C)C(=O)N12 | inactive
CO/C=C(/C(=O)OC)c1ccccc1Oc1cc(Oc2ccccc2C#N)ncn1 | 2.31 µM (active)
C[C@]12CC[C@H](O)C[C@H]1CC[C@@H]1[C@@H]2CC[C@]2(C)[C@@H](c3ccc(=O)oc3)C[C@H]3O[C@]132 | 2.66 µM (active)
CNC(C)C(O)c1ccc(O)cc1 (stereo not given) | inactive
C[C@@H]1[C@@H]2Cc3ccc(O)cc3[C@@]1(C)CCN2CCc1ccccc1 | inactive
O=P1(N(CCCl)CCCl)NC(OO)CCO1 (stereo not given) | inactive
C[N+]1([O-])[C@@H]2CC(OC(=O)[C@H](CO)c3ccccc3)C[C@H]1[C@@H]1O[C@@H]12 (stereo not given in full) | inactive
C=CCN1CC[C@]23c4c5ccc(O)c4O[C@H]2[C@@H](O)C=C[C@H]3[C@H]1C5 | inactive
CCCCC[C@@H](O)C1C(=O)OC(C)[C@H](O)/C=C/C=C/C=C/C=C/C=C(\C)C(O)C(O)C(O)C[C@H](O)C[C@H](O)C[C@H](O)C[C@H](O)C[C@@H]1O (stereo not given in full) | inactive
C[C@]12C[C@H]3S[C@H]3C[C@@H]1CC[C@@H]1[C@@H]2CC[C@]2(C)[C@@H](O)CC[C@@H]12 | 11.4 µM (active)
CC1(C)[C@H](C=C(Cl)Cl)[C@H]1C(=O)OCc1c(F)c(F)cc(F)c1F | 22.1 µM (active)
O=c1c2ccccc2[se]n1-c1ccccc1 | 22.1 µM (active)
C[C@@H]1[C@H]2Cc3ccc(O)cc3[C@]1(C)CCN2C | inactive
c1ccc(C2(N3CCCC3)CCCCC2)cc1 | 19.7 µM (active)
Cc1nnc2n1-c1sc(CCc3ccc(CC(C)C)cc3)cc1C(c1ccccc1Cl)=NC2C (stereo not given) | 21.1 µM (active)
